Assay [1] can be described thus: ATG_CRE_CIS: Attagene CIS-FACTORIAL HepG2 Assay for human cAMP Responsive Element (CRE) binding protein 3 (AID 2282926). To be noted: HepG2 CRE cis-reporter, Attagene multiplexed mRNA; actives raise or lower the signal. Summed up: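 Endogenous CRE-binding activity in HepG2 is reported through a cis-regulated transfected reporter. Following a day of exposure, mRNA levels are determined by reverse transcription PCR and fluorescent fragment analysis; fits run in both directions versus DMSO.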

Assay [2] addresses CCAAT/enhancer-binding protein beta (Homo sapiens) (UniProt P17676). Kind of assay: ATG_C_EBP_CIS: Attagene CIS-FACTORIAL HepG2 Assay for human CCAAT/Enhancer Binding Protein (C/EBP) beta (AID 2282927). The note with it: HepG2 Attagene cis-factorial transcription factor reporter; actives raise or lower the signal. In outline: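 Changes in reporter mRNA, rather than exogenous chimeric receptor activity, reflect native C/EBP signalling in transfected HepG2 cells dosed for 24 h; transcripts are detected by RT-PCR and capillary electrophoresis.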

The nature of assay [3]: ATG_CMV_CIS: Attagene CIS-FACTORIAL HepG2 Assay for human CMV (Internal Marker) (AID 2282928).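 Also: endpoint acts as a background internal control marker rather than a target.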 The note with it: HepG2 CMV promoter reporter, transcription factor profiling; actives raise or lower the signal. In outline:
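After transient transfection of HepG2 with reporter transcription units driven by cis-regulatory promoters, cells receive test chemical for 24 h. Labeled reporter amplicons, digested with HpaI, are sized and quantified by capillary electrophoresis against DMSO.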

Assay [4] in a line: ATG_DR4_LXR_CIS: Attagene CIS-FACTORIAL HepG2 Assay for human Liver X Receptor (LXR), DR4 submotif (AID 2282929). The note with it: HepG2 Attagene DR4 cis-reporter, mRNA transcription; actives raise or lower the signal. In outline:
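Endogenous factor activity at a DR4 cis-element is read as reporter mRNA in transiently transfected HepG2 cells. Exposure lasts 24 h; transcripts are amplified, fluorescently labelled and sized by capillary electrophoresis, with DMSO as baseline.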

For assay [5], the target named is Aryl hydrocarbon receptor (Homo sapiens) (UniProt P35869). Nature of the assay: ATG_Ahr_CIS: Attagene CIS-FACTORIAL HepG2 Assay for human Aryl Hydrocarbon Receptor (Ahr) (AID 2282930). The note with it: HepG2 AhR cis-factorial reporter transcription; actives raise or lower the signal. In outline: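 HepG2, transient MRTU (cis) transfection, 24 h exposure. RNA → cDNA → PCR → 6-FAM primer extension → HpaI 2 h 37 C → CE. Fit: bidirectional, DMSO baseline.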
Chain of Aryl hydrocarbon receptor (Homo sapiens) (P35869 whole entry, looked up): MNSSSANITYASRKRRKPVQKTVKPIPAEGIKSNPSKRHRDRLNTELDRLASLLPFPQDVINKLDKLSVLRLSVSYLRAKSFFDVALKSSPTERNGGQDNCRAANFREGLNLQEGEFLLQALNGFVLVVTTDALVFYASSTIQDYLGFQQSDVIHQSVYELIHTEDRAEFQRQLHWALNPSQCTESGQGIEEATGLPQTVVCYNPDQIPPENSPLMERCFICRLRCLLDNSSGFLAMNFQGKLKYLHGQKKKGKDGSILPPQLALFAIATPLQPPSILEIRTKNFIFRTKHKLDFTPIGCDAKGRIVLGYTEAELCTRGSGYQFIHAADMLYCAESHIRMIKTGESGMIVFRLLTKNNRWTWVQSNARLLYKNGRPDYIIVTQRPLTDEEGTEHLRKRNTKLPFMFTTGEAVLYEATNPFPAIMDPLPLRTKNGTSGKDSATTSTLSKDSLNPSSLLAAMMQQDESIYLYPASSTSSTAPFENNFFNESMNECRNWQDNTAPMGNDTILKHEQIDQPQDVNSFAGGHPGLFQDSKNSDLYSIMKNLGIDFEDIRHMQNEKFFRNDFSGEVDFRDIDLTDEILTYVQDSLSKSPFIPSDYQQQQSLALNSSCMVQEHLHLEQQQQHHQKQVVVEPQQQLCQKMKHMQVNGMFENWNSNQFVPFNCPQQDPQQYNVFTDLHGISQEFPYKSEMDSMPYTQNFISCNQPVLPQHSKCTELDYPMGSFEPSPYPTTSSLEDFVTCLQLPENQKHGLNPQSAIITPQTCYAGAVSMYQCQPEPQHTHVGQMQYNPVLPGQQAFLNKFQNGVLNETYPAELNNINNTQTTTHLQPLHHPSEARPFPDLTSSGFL

Assay [6] in a line: ATG_AP_1_CIS: Attagene CIS-FACTORIAL HepG2 Assay for human Activator Protein 1 (AP-1) (AID 2282931). To be noted: HepG2 Attagene cis-factorial AP-1 reporter mRNA; actives raise or lower the signal. Summed up:
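Fluorescence of labelled PCR fragments separated by capillary electrophoresis gives reporter mRNA levels. HepG2 with transfected cis-regulated reporter units, 24 h exposure; DMSO serves as baseline for bidirectional curve fits.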

Assay [7] in a line: ATG_BRE_CIS: Attagene CIS-FACTORIAL HepG2 Assay for human Bone Morphogenetic Protein (BMP) Response Element (BRE) (AID 2282933). The note with it: HepG2 BMP response element reporter, Attagene transcription factor profiling; actives raise or lower the signal. In outline:
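HepG2 cells transiently transfected with CIS reporter units (endogenous TF activity, BMP response element), dosed 24 h. Reporter mRNA quantified by RT-PCR, fluorescent labelling and capillary electrophoresis; bidirectional fit vs DMSO baseline.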

Assay [8] concerns the target Transcription factor E2F1 (Homo sapiens) (UniProt Q01094). Nature of the assay: ATG_E2F_CIS: Attagene CIS-FACTORIAL HepG2 Assay for human E2F Transcription Factor 1 (AID 2282935). To be noted: HepG2 Attagene cis-reporter, E2F reporter RNA transcripts; actives raise or lower the signal. Summed up:
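Cis-element reporter mRNA induction in transiently transfected HepG2, 24 h exposure. Activity fitted in both directions relative to DMSO negative control.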

A short description of assay [9]: ATG_AP_2_CIS: Attagene CIS-FACTORIAL HepG2 Assay for human Activator Protein 2 (AP-2) (AID 2282932). The note with it: HepG2 AP-2 cis-reporter, Attagene transcription factor profiling; actives raise or lower the signal. In outline:
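HepG2, transient MRTU transfection, cis-regulated reporters; 24 h compound exposure; RNA isolated, RT-PCR, 6-FAM labelling, HpaI digest, CE fluorescence. DMSO = negative control/baseline, bidirectional fit.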

The nature of assay [10]: ATG_E_Box_CIS: Attagene CIS-FACTORIAL HepG2 Assay for human Enhancer Box (E-box) (AID 2282936). To be noted: HepG2 E-box cis-reporter transcription, actives raise or lower the signal. In outline: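 Cells: HepG2 (human liver), transient MRTU transfection. Exposure 24 h. RNA → oligo(dT) RT → PCR → 6-FAM label → HpaI → CE. Activity fitted both directions relative to DMSO.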

Molecules are shown by their SMILES. Activity calls are given as the source filed them. The calls were made as follows: active = hit-call score of the fitted dose curve at least 0.9, where 1 is the maximum; inactive = score below 0.9.

Chain of CCAAT/enhancer-binding protein beta (Homo sapiens) (P17676 whole entry, looked up): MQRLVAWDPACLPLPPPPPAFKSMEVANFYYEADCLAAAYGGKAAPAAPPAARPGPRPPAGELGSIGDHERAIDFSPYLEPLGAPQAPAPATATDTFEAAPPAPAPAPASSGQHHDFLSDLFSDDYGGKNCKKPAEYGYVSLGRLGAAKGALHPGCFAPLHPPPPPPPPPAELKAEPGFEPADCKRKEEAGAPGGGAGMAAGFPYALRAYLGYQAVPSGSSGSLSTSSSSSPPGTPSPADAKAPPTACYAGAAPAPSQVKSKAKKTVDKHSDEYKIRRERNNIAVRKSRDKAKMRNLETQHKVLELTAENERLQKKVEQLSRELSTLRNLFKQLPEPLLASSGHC
Chain of Transcription factor E2F1 (Homo sapiens) (Q01094 whole entry, looked up): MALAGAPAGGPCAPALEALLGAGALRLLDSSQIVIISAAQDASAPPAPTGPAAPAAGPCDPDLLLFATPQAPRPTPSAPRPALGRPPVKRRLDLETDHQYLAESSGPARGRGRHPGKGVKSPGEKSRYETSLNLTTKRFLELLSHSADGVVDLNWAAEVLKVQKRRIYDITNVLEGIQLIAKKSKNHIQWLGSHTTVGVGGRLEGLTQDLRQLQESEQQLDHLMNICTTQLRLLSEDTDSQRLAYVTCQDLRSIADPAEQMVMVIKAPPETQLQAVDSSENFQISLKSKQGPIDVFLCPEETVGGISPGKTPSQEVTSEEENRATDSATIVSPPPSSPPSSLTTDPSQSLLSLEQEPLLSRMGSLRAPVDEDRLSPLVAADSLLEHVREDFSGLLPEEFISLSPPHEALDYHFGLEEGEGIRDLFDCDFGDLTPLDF

Usually AC50 stands for the concentration giving half of the maximal activity seen. For `Nc1nc(Cl)nc2c1ncn2[C@H]1C[C@H](O)[C@@H](CO)O1`, the compound was called inactive in assay [1], in assay [2], in assay [4], in [5], in assay [6] and in assay [7]. Moreover, the compound was called inactive in [8]. Also, the AC50 in assay [3] is 23.7 µM (active).
Take `CC(C)OC(=O)C(C)(C)Oc1ccc(C(=O)c2ccc(Cl)cc2)cc1`: the call in [1], in [2], in assay [5], in assay [9], in assay [8] and in assay [10] was inactive. The half-maximal activity concentration (AC50) was 67.9 µM (active) in assay [3], 61 µM (active) in assay [4], 74.4 µM (active) in assay [6] and 45.7 µM (active) in assay [7].
Consider `CSc1ccc(Oc2ccc(S(N)(=O)=O)cc2CN(C)C)cc1C`, for which the compound was classed as inactive in assay [1], in [2], in [3], in assay [4], in assay [5] and in assay [6]. Also, the result in [7], in assay [8] and in assay [10] was inactive.
Turning to `CS(=O)(=O)c1ccc([C@@H](C[C@H]2CCC(=O)C2)C(=O)Nc2cnccn2)cc1Cl`, the compound was classed as inactive in assay [1], in assay [2], in [3], in assay [4], in [5] and in assay [6]. For the same compound, the compound was called inactive in [9], in assay [7], in [8] and in assay [10].
In the case of `Cc1occc(=O)c1O`, the result in [1], in [2], in assay [3], in assay [4], in assay [5] and in assay [6] was inactive. For the same compound, the result in assay [7], in assay [8] and in assay [10] was inactive.
On to `CC1(C)C(=O)NC(=O)N1CO`, for which the result in assay [1], in [2], in assay [3], in assay [4], in assay [5] and in assay [6] was inactive. Moreover, the compound was called inactive in assay [7], in assay [8] and in assay [10].
In the case of `O=C1CCCCC1`, the compound was called inactive in assay [1], in assay [2], in assay [3], in [4], in [5] and in assay [6]. For the same compound, the outcome in assay [7], in assay [8] and in assay [10] was inactive.
Consider `CC(COCC(C)OC(=O)c1ccccc1)OC(=O)c1ccccc1` (stereo not given), for which the outcome in [1], in assay [2], in assay [3], in assay [4], in assay [5] and in [6] was inactive. For the same compound, the outcome in assay [7] and in [8] was inactive.
Consider `NC1CCCCC1`, for which the result in [1], in assay [2], in [3], in assay [4], in [5] and in [6] was inactive. In addition, the compound was classed as inactive in [7], in assay [8] and in assay [10].
Turning to `Cc1ccc(C(C)(C)C)c(O)c1`, the values for the AC50 in assay [1], in assay [3] and in [4] were 147 µM (active), 100 µM (active) and 167 µM (active), respectively. The outcome in assay [2], in assay [5], in assay [6], in assay [7], in [8] and in [10] was inactive.
`CC1=C(C)S(=O)(=O)CCS1(=O)=O`: the result in assay [1], in [4], in assay [5], in assay [7] and in assay [8] was inactive. For the same compound, the AC50 in assay [2] was 129 µM (active); in assay [3] it was 143 µM (active); in [6] it was 166 µM (active); in assay [10], 100 µM (active).
As for `Cn1cnc2c1c(=O)[nH]c(=O)n2C`, the call in assay [1], in assay [2], in [3], in [4], in assay [5] and in [6] was inactive. Also, the compound was classed as inactive in assay [9], in assay [7], in assay [8] and in [10].
As for `CC(C)NCC(O)c1ccc(O)c(O)c1` (stereo not given), the result in [1], in [2], in [3], in [4], in assay [6] and in assay [7] was inactive. Moreover, in assay [8], the compound was called inactive. The AC50 in assay [5] is 64.9 µM (active).
In the case of `CN(C)CCCN1c2ccccc2Sc2ccc(Cl)cc21`, the result in [1], in assay [2], in [3], in assay [5], in assay [7] and in assay [8] was inactive. The outcome in [10] was inactive. Also, the AC50 was 9.33 µM (active) in assay [4] and 18.2 µM (active) in [6].
With `CN(C)C(=O)NC1(c2ccccc2)CCN(CC[C@@]2(c3ccc(F)c(F)c3)CN(C(=O)c3ccccc3)CCO2)CC1`, the outcome in assay [1], in assay [2], in assay [3], in [4], in assay [5] and in assay [7] was inactive. Moreover, the compound was called inactive in assay [8]. The AC50 in [6] was 100 µM (active).
Turning to `O=C1NC(=O)C(c2ccccc2)(c2ccccc2)N1`, the compound was called inactive in assay [1], in assay [2], in [3], in assay [4], in assay [6] and in assay [7]. Besides, in assay [8], the outcome was inactive. Moreover, in assay [5], the AC50 was 59.3 µM (active).
As for `O=C(O)c1[nH]n(-c2ccc(S(=O)(=O)O)cc2)c(=O)c1N=Nc1ccc(S(=O)(=O)O)cc1`, the compound was called inactive in assay [1], in assay [2], in [3], in assay [4], in [6] and in [9]. Further, the result in assay [7], in assay [8] and in assay [10] was inactive. In addition, the AC50 in assay [5] was 58.7 µM (active).
For the compound `COc1ccc(C(=O)Nc2nc3ccccc3c(NCc3ccccc3)c2C#N)cc1`, the compound was classed as inactive in [1], in assay [2], in assay [4], in [6], in [7] and in assay [8]. Besides, the AC50 in [3] was 3.82 µM (active); in [5], 0.421 µM (active).

The values above are taken from PubChem BioAssay (EPA / NIEHS).
